# CHRM4 agonist: agonists of human muscarinic M4 receptor (CHRM4) | CHO-K1 hM4/Gqi5, Fluo-8 calcium fluorescence; vehicle 0%, full acetylcholine response 100% | activation, % at 3 µM | 0.14% of 360,000 active;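 active means activation above the run mean over all test wells plus 3 SD, cut at about 32% in these data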;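 further: peak over basal fluorescence ratio per well then scaled between controls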
# M1 PAM: potentiates human M1 receptor response to acetylcholine | CHO-K1 hM1, Fluo-8 calcium fluorescence, ACh EC20; 0% = ACh EC20, 100% = maximal ACh | activation, % at 3 µM | 0.088% of 360,000 active; in the data active means activation above about 19%, passing the limit was not always enough
# Target sequence (P11229 whole entry, looked up): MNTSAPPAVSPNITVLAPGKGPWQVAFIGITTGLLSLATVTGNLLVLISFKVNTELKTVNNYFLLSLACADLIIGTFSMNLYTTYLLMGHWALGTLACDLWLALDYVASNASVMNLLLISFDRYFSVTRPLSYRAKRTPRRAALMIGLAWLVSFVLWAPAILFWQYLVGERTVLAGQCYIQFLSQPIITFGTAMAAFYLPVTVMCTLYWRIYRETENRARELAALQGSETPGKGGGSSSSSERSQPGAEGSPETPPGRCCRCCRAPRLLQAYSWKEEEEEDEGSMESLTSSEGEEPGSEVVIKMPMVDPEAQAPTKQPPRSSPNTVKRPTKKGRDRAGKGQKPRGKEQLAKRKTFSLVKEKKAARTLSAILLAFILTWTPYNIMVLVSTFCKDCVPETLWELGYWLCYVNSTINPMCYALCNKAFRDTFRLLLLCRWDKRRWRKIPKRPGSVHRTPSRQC
# CHRM1 antagonist: human CHRM1 antagonism; P11229; CHO-K1 hM1, Fluo-8 calcium fluorescence, ACh EC80 antagonist; inhibition, % at 3 µM; 1.3% of 360,000 active; AID 588852;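 active means percent inhibition above its own plate's cutoff, namely the mean of that plate's compound wells plus 3 SD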;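 further: peak over basal fluorescence ratio during 140 s after agonist addition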
# M1 ag: activates human CHRM1 receptor; P11229; CHO-K1 hM1, Fluo-8 calcium fluorescence, agonist mode; 0% DMSO, 100% acetylcholine EC100; activation, % at 3 µM; 0.33% of 360,000 active; AID 588814;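 active means activation above the run's mean compound activation plus 3 SD, cut at about 16% in these data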;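 further: peak over basal fluorescence ratio within a 140 s kinetic read after compound addition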
# M4 PAM: CHRM4 positive allosteric modulation; CHO-K1 hM4/Gqi5, Fluo-8 calcium fluorescence, ACh EC20; 0% = ACh EC20, 100% = maximal ACh; activation, % at 3 µM; AID 624126; 0.4% of 360,000 active;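 active means activation above its plate's cutoff, the mean activation of sample wells plus 3 SD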
# CHRM4 antagonist: antagonists of human muscarinic M4 receptor (CHRM4); AID 624125; CHO-hM4 cells, ACh EC80, Fluo-8 calcium fluorescence; 0.73% of 360,000 active; inhibition, % at 3 µM;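 active means inhibition above its plate's cutoff, the mean inhibition of sample wells plus 3 SD, cut at about 27% in these data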
# Numbers stand for hits; – = inactive; · = no result shown. An excerpt weighted towards active compounds, which were near 2.2% of everything screened.
SMILES,CHRM4 agonist,M1 PAM,CHRM1 antagonist,M1 ag,M4 PAM,CHRM4 antagonist
Brc1ccc(OCc2ccccc2)c(CNCc2ccncc2)c1,–,–,–,–,–,29
O=S(=O)(CS(=O)(=O)Oc1ccccc1)Oc1ccccc1,–,–,–,–,–,–
CC(=O)c1cccc(Oc2cc(NN3CCCCC3)c([N+](=O)[O-])cc2[N+](=O)[O-])c1,–,–,–,–,–,–
Cc1ccc(S(=O)(=O)N/N=C/c2cc([N+](=O)[O-])ccc2O)cc1[N+](=O)[O-],–,–,–,–,–,–
NS(=O)(=O)c1ccc(NC(=O)c2ccc(S(=O)(=O)N3CCc4ccccc43)cc2)cc1,–,–,–,–,–,–
CC(O)[C@@H](NC(=O)C1CCC(CNC(=O)[C@H](Cc2ccccc2)NC(=O)OC(C)(C)C)CC1)C(=O)O (some centres not stated),–,–,–,–,16,–
Cc1nc(=O)c(-c2ccccc2)c(C)n1-c1cccc(C(=O)O)c1,–,–,–,–,–,–
CCOc1ccccc1C(=O)OCC(=O)NCC1CCCO1 (configuration not stated),–,–,–,–,–,–
Cc1c(C(=O)Nc2ccc3c(c2)OCCO3)sc2nc(-c3ccccc3)cn12,–,–,42,–,–,34
CCCC(CCC)C(=O)Nc1ccc2c(c1)N(C(=O)CN1CCN(C)CC1)c1ccccc1CC2,–,–,78,–,–,44
COc1ccc(-c2ccc(C#N)c(OC)n2)cc1,–,–,–,–,–,–
COc1ccc(Cc2nnc(NC(=O)Cc3cccs3)s2)cc1OC,–,–,–,–,–,–
Cc1cc(NC(=O)CN(C)CC(=O)Nc2ccc(Cl)c(C(F)(F)F)c2)no1,–,–,–,–,23,–
COc1ccc(CCNC(=O)CN(C2CCCCC2)S(C)(=O)=O)cc1,–,–,–,–,–,–
COc1ccc(S(=O)(=O)Nc2ccc(Cc3ccncc3)cc2)cc1C,–,–,39,–,–,–
N#CCCN1CCN(CCC#N)c2ccccc21,–,–,–,–,–,–
Cc1ccc(-n2nnnc2Sc2ccc(S(=O)(=O)NCCN(C)C)cc2[N+](=O)[O-])cc1,–,–,86,–,–,34
CC(=O)OCCCNc1cc(Sc2ccc(Cl)cc2)c2nonc2c1[N+](=O)[O-],–,–,–,–,22.4,–
Clc1ccc(CSc2nnc(-c3ccncc3)s2)cc1,–,–,–,–,–,–
O=C(c1cc(COc2ccc(F)c(F)c2)on1)N1CCSCC1,–,–,–,–,–,–
CCN(CC)CC(O)CN1c2ccccc2Sc2ccccc21 (configuration not stated),–,–,51.5,–,–,–
CN(C)S(=O)(=O)N1CCc2ccc(NC(=O)C3CCCO3)cc2C1 (configuration not stated),–,–,–,–,19.8,–
CCn1nnnc1SCC(=O)Nc1ccc(OCc2ccccc2)cc1,–,–,–,–,27,–
CC(Sc1nnc(C2CC2)n1-c1ccccc1)C(=O)N1CCNC1=O (configuration not stated),–,–,–,–,23,–
Cc1cc(C)n(C(=O)C(C)n2nc([N+](=O)[O-])c(Br)c2C)n1 (configuration not stated),–,–,–,–,–,–
SMILES,CHRM4 agonist,M1 PAM,CHRM1 antagonist,M1 ag,M4 PAM,CHRM4 antagonist
CCc1c(C)c2ccc(OCC(=O)N(C)C)c(C)c2oc1=O,–,–,–,–,–,–
C=C(C)CN(CC)C(=O)COc1ccc(S(=O)(=O)Nc2ccc(OC)cc2)cc1,–,–,–,21,–,–
Cc1nonc1-c1ccc2c(c1)OCO2,–,–,–,–,–,–
OC(c1cc(-c2ccc(C(F)(F)F)cc2)nc(C(F)(F)F)c1)C1CCCCN1 (configuration not stated),–,–,–,16.3,–,–
COc1ccc(N=Cc2sc(O)c3ccccc23)cc1,–,–,29.6,29.6,–,–
COc1ccccc1CNC(=O)C[C@@H]1C[C@H]2c3cc(N(C)C)ccc3O[C@H]2[C@H](CO)O1,–,–,–,–,–,–
CCN(CC)CCNC(=O)c1ccc(NC(=O)c2cccc(S(=O)(=O)N3c4ccccc4CC3C)c2)cc1 (configuration not stated),–,–,100.3,–,–,97.1
CCN(C1CCCCC1)S(=O)(=O)c1ccc(S(=O)(=O)NCCc2ccncc2)cc1,–,–,–,–,–,–
Cc1cc(N)n(-c2ncnc3scc(-c4ccc(Cl)cc4)c23)n1,–,–,–,–,–,–
COc1cccc(CN2CCN(Cc3cc(OC)c(OC)c(OC)c3)CC2)c1OC,–,–,–,–,–,–
Cc1cc(NC(=O)CSCC(=O)Nc2ccc(Cl)c(C(F)(F)F)c2)no1,–,–,–,–,–,–
CC1=NN(c2ccccc2)C(=O)/C1=C\C=C1/N(C)c2ccccc2C1(C)C,–,–,26,23,–,–
Fc1ccc(C2N(c3ccccc3)C(=S)N3CCCN23)cc1 (configuration not stated),–,–,–,–,–,–
CCCCC[C@H](C)N1C[C@H](COCc2ccccc2)Oc2cc(N3CCC[C@@H]3CO)ccc2S1(=O)=O,–,·,·,·,–,–
CCOC(=O)Cn1c(-c2ccccc2)cc(SC)c(C#N)c1=O,–,–,52,–,–,–
O=[N+]([O-])/C=C/c1cn(Cc2ccc(F)cc2)c2ccccc12,–,–,33,–,–,–
O=C(NCc1ccco1)C(c1ccccc1)N(C(=O)Cc1cccs1)c1ccccc1F (configuration not stated),–,–,–,–,–,–
CC(C)NC1CCC(Nc2ccnc3cc(Cl)ccc23)CC1 (configuration not stated),–,–,–,–,–,–
O=C(Cc1nc(-c2ccc([N+](=O)[O-])cc2)cs1)Nc1ccccc1,–,–,–,17.5,–,–
O=C(NCC1CCCO1)C(=O)N/N=C/c1ccccc1C(=O)O (configuration not stated),–,–,–,–,–,–
COc1ccc(C(=O)C2CCCN(C(=O)Cn3nc(C)cc3C)C2)cc1F (configuration not stated),–,–,–,–,–,28.9
CN(C)S(=O)(=O)c1cccc(-c2nnc(SCC(=O)NCCCCCC(=O)O)n2-c2ccc(F)cc2)c1,–,–,–,–,25.2,–
